Measurements: PubChem BioAssay (NCI)
Values joined by “and” are separate entries in the source; they are usually repeats but may differ in a detail not shown here. Identical values can stand only once. The panel holds about 83,000 compounds, 20% with a hit somewhere; the sample as a whole holds those more often.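 Activity criterion: percent growth below 10, measured after cells in 96-well plates were exposed to a single compound concentration for 48 hours.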 Active and inactive are the calls of the source.

Experiments:
Assay in all cases: NCI-60 one-dose screen, 48 h (100 = growth as untreated, 0 = no growth, -100 = all killed)
HCT-15 colon = settings: 10 µM unless noted
HT29 colon = settings: 10 µM unless noted
SNB-75 CNS = settings: 10 µM unless noted
SNB-19 CNS = settings: 10 µM unless noted
U251 CNS = settings: 10 µM unless noted
PC-3 prostate = settings: 10 µM unless noted
SK-MEL-5 melanoma = settings: 10 µM unless noted
UACC-62 melanoma = test system: UACC-62 melanoma
LOX IMVI melanoma = settings: 10 µM unless noted
SK-MEL-28 melanoma = settings: 10 µM unless noted
SK-MEL-2 melanoma = settings: 10 µM unless noted
SN12C renal = settings: 10 µM unless noted
UO-31 renal = settings: 10 µM unless noted
TK-10 renal = test system: TK-10 renal
CAKI-1 renal = settings: 10 µM unless noted
A498 renal = settings: 10 µM unless noted
CCRF-CEM leukemia = settings: 10 µM
MOLT-4 leukemia = settings: 10 µM unless noted
EKVX NSCLC = settings: 10 µM
ACHN renal = settings: 10 µM unless noted

Measured: growth

CC(=O)OCC1OC(OC(C)=O)C(OC(C)=O)C(OC(C)=O)C1OC(C)=O (centres undefined)
inactive: HCT-15 colon 98.2% and 104% | HT29 colon 110% and 115% | SNB-75 CNS 67.1% and 98.6% | SNB-19 CNS 102% and 106% | U251 CNS 95.6% and 96% | PC-3 prostate 105% and 104% | SK-MEL-5 melanoma 102% and 100% | UACC-62 melanoma; 10 µM unless noted 109% and 99.9% | LOX IMVI melanoma 96.9% and 97.3% | SK-MEL-28 melanoma 103% and 109% | SK-MEL-2 melanoma 109% and 111% | SN12C renal 104% and 105% | UO-31 renal 79.8% and 94.2% | TK-10 renal; 10 µM unless noted 110% and 106% | CAKI-1 renal 97.1% and 100% | A498 renal 112% and 85.9% | CCRF-CEM leukemia 95.2% and 110% | MOLT-4 leukemia 98.9% and 99.9%

C#CCOC(=O)Nc1ccccc1
inactive: HCT-15 colon 99.6% | HT29 colon 112% | SNB-75 CNS 91.2% | SNB-19 CNS 111% | U251 CNS 98.2% | PC-3 prostate 96.7% | SK-MEL-5 melanoma 103% | UACC-62 melanoma; 10 µM unless noted 104% | LOX IMVI melanoma 99.2% | SK-MEL-2 melanoma 109% | EKVX NSCLC 99.1% | SN12C renal 101% | UO-31 renal 97.7% | TK-10 renal; 10 µM unless noted 103% | CAKI-1 renal 98% | A498 renal 75.2% | CCRF-CEM leukemia 112% | MOLT-4 leukemia 104%

NC1CCC(C(=O)O)CC1 (centres undefined)
inactive: HCT-15 colon 106% and 98.9% | HT29 colon 101% and 102% | SNB-75 CNS 85.8% and 82% | SNB-19 CNS 105% and 110% | U251 CNS 103% and 106% | PC-3 prostate 93.3% and 86.9% | SK-MEL-5 melanoma 102% and 103% | UACC-62 melanoma; 10 µM unless noted 97.7% and 101% | LOX IMVI melanoma 107% and 96.2% | SK-MEL-28 melanoma 103% and 107% | SK-MEL-2 melanoma 104% and 102% | SN12C renal 97% and 103% | UO-31 renal 105% and 87% | TK-10 renal; 10 µM unless noted 97.7% and 102% | CAKI-1 renal 96.7% and 90.7% | A498 renal 94.7% and 86.6% | CCRF-CEM leukemia 80.9% and 79.5% | MOLT-4 leukemia 107% and 98%

Nc1ccc2c(O)cc(S(=O)(=O)O)cc2c1
inactive: HCT-15 colon 104% and 105% | HT29 colon 102% and 106% | SNB-75 CNS 99.7% | SNB-19 CNS 91.6% and 104% | U251 CNS 101% | PC-3 prostate 85.5% | SK-MEL-5 melanoma 96.6% and 104% | UACC-62 melanoma; 10 µM unless noted 93.7% and 103% | LOX IMVI melanoma 92.8% | SK-MEL-2 melanoma 108% and 92.1% | EKVX NSCLC 102% and 110% | SN12C renal 95.4% and 86.9% | UO-31 renal 69.5% and 63.5% | TK-10 renal; 10 µM unless noted 94.4% and 143% | CAKI-1 renal 87.1% | A498 renal 102% and 100% | CCRF-CEM leukemia 74.6% | MOLT-4 leukemia 87.3% and 92.5%

c1ccc(-c2nc3ccccc3s2)cc1
inactive: HCT-15 colon 92.2% | HT29 colon 114% | SNB-75 CNS 91.7% | SNB-19 CNS 95.3% | U251 CNS 99.6% | PC-3 prostate 86.9% | SK-MEL-5 melanoma 89.8% | UACC-62 melanoma; 10 µM unless noted 75.7% | LOX IMVI melanoma 88.5% | SK-MEL-2 melanoma 112% | EKVX NSCLC 85.5% | SN12C renal 88.7% | UO-31 renal 66.9% | ACHN renal 87.1% | CAKI-1 renal 79.7% | A498 renal 100% | CCRF-CEM leukemia 101% | MOLT-4 leukemia 103%

CN(C)CC1CCCCCC(CN(C)C)C1=O (centres undefined)
active: HCT-15 colon 7.44% | TK-10 renal; 10 µM unless noted -22.3% | ACHN renal -49.8% | CAKI-1 renal -48.5% | CCRF-CEM leukemia -23.7%
inactive: HT29 colon 31.8% | SNB-75 CNS 98.4% | SNB-19 CNS 108% | U251 CNS 89% | PC-3 prostate 86.7% | SK-MEL-5 melanoma 104% | UACC-62 melanoma; 10 µM unless noted 91.9% | LOX IMVI melanoma 81.3% | SK-MEL-28 melanoma 94.8% | SK-MEL-2 melanoma 106% | SN12C renal 94.9% | UO-31 renal 10.5% | A498 renal 117% | MOLT-4 leukemia 20.7%

CC1CCC2(C(=O)O)CCC3(C)C(=CCC4C5(C)CCC(O)C(C)(C)C5CCC43C)C2C1C (centres undefined)
5.91% (active) and 55.4% (inactive): UO-31 renal
-22.1% (active) and 35.8% (inactive): CCRF-CEM leukemia
inactive: HCT-15 colon 32.4% and 66.2% | HT29 colon 48.3% and 111% | SNB-75 CNS 32.2% and 95.6% | SNB-19 CNS 63.4% and 91.6% | U251 CNS 42.9% and 77.6% | PC-3 prostate 65.1% and 79.8% | SK-MEL-5 melanoma 24.7% and 96.2% | UACC-62 melanoma; 10 µM 88.6% and 81.2% | LOX IMVI melanoma 25.3% and 70.1% | SK-MEL-28 melanoma 35.9% and 78.7% | SK-MEL-2 melanoma 82.5% and 86.8% | EKVX NSCLC 74% and 70.8% | SN12C renal 79.3% and 99.7% | TK-10 renal; 10 µM 90.6% and 88.5% | CAKI-1 renal 40.4% and 90.8% | A498 renal 103%
active: UACC-62 melanoma; 100 µM -65.9% and -92.3% | TK-10 renal; 100 µM -77.6% and -96.8%
-11.8% (active) and 84.5% (inactive): MOLT-4 leukemia

O=c1n(CC2CO2)c(=O)n(CC2CO2)c(=O)n1CC1CO1 (centres undefined)
inactive: HCT-15 colon 75.9% | HT29 colon 70.3% | SNB-75 CNS 66.3% | SNB-19 CNS 83.9% | U251 CNS 56.2% | PC-3 prostate 71.4% | SK-MEL-5 melanoma 86.7% | UACC-62 melanoma; 10 µM unless noted 66% | LOX IMVI melanoma 54.5% | SK-MEL-28 melanoma 88.7% | SN12C renal 46.7% | UO-31 renal 38.2% | TK-10 renal; 10 µM unless noted 77.9% | ACHN renal 19.8% | A498 renal 88.4% | CCRF-CEM leukemia 32.5% | MOLT-4 leukemia 19.2%
active: CAKI-1 renal -7.84%

CC1CCC2(OC1)OC1CC3C4CC=C5CC(O)CCC5(C)C4CCC3(C)C1C2C (centres undefined)
active: CCRF-CEM leukemia -55.7%
inactive: HCT-15 colon 105% | HT29 colon 108% | SNB-75 CNS 83% | SNB-19 CNS 96.1% | U251 CNS 94.8% | PC-3 prostate 96.4% | SK-MEL-5 melanoma 105% | UACC-62 melanoma; 10 µM unless noted 90.6% | LOX IMVI melanoma 91.2% | SK-MEL-28 melanoma 115% | SK-MEL-2 melanoma 122% | EKVX NSCLC 96.6% | SN12C renal 100% | UO-31 renal 86% | TK-10 renal; 10 µM unless noted 101% | ACHN renal 93.5% | A498 renal 110% | MOLT-4 leukemia 102%

O=C(O)/C=C\C(=O)Nc1cccc2ccccc12
inactive: HCT-15 colon 102% and 96.9% | HT29 colon 98.1% and 110% | SNB-75 CNS 70% and 83% | SNB-19 CNS 104% and 100% | U251 CNS 94.2% and 102% | PC-3 prostate 103% and 93.6% | SK-MEL-5 melanoma 95.3% and 108% | UACC-62 melanoma; 10 µM unless noted 99.8% and 79.8% | LOX IMVI melanoma 102% and 104% | SK-MEL-28 melanoma 101% and 116% | SK-MEL-2 melanoma 88.2% and 130% | EKVX NSCLC 65.1% and 112% | SN12C renal 97.6% and 92.3% | UO-31 renal 59.7% and 72% | TK-10 renal; 10 µM unless noted 107% and 121% | CAKI-1 renal 89.4% and 98.7% | A498 renal 96.3% and 115% | CCRF-CEM leukemia 50.7% and 101% | MOLT-4 leukemia 77.2% and 84.1%

Cc1cc(-c2cc(C)c(O)c(C)c2)cc(C)c1O
inactive: HCT-15 colon 70.8% | HT29 colon 96.1% | SNB-75 CNS 65% | SNB-19 CNS 83.8% | U251 CNS 88.6% | PC-3 prostate 80.9% | SK-MEL-5 melanoma 73.9% | UACC-62 melanoma; 10 µM unless noted 62.8% | LOX IMVI melanoma 76.8% | SK-MEL-28 melanoma 88% | SK-MEL-2 melanoma 73.5% | SN12C renal 90.5% | UO-31 renal 77.1% | TK-10 renal; 10 µM unless noted 90.5% | ACHN renal 92.1% | CAKI-1 renal 59.4% | CCRF-CEM leukemia 82.6% | MOLT-4 leukemia 74.9%
